Reference: the supplement of paper PMC11732987, “Enantioselective OTUD7B fragment discovery through chemoproteomics screening and high-throughput optimisation” (Communications Chemistry, 2025)

What was measured:
Test in all cases: log2 ratio of Biotin-Ahx-Ub-VS probe labelling (fragment/DMSO); higher = less target engagement (more negative = stronger competition), active = hit call of the paper (q ≤ 0.05, log2 ratio ≤ -1)
Details in all cases: compound concentration: 200 uM; treatment time: 3 h
USP34 = USP34 (UniProt Q70CQ2)
Method in brief: (§1)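 Global-median-normalised Spectronaut label-free quantities were compared by unpaired t-test, and values are average log2 ratios of fragment over vehicle. Only proteins with ≥2 unique peptides were used. HEK293T lysate (495 µg per sample) was treated in triplicate with fragment at 200 µM or vehicle for 3 h and then with Biotin-Ahx-Ub-VS at 0.5 µM final for 1 h. Labelled DUBs were then NeutrAvidin-enriched, digested with LysC and trypsin, and run by diaPASEF LC-MS/MS.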

USP36 = target: T1, USP36 (UniProt Q9P275)
T1 sequence (whole entry): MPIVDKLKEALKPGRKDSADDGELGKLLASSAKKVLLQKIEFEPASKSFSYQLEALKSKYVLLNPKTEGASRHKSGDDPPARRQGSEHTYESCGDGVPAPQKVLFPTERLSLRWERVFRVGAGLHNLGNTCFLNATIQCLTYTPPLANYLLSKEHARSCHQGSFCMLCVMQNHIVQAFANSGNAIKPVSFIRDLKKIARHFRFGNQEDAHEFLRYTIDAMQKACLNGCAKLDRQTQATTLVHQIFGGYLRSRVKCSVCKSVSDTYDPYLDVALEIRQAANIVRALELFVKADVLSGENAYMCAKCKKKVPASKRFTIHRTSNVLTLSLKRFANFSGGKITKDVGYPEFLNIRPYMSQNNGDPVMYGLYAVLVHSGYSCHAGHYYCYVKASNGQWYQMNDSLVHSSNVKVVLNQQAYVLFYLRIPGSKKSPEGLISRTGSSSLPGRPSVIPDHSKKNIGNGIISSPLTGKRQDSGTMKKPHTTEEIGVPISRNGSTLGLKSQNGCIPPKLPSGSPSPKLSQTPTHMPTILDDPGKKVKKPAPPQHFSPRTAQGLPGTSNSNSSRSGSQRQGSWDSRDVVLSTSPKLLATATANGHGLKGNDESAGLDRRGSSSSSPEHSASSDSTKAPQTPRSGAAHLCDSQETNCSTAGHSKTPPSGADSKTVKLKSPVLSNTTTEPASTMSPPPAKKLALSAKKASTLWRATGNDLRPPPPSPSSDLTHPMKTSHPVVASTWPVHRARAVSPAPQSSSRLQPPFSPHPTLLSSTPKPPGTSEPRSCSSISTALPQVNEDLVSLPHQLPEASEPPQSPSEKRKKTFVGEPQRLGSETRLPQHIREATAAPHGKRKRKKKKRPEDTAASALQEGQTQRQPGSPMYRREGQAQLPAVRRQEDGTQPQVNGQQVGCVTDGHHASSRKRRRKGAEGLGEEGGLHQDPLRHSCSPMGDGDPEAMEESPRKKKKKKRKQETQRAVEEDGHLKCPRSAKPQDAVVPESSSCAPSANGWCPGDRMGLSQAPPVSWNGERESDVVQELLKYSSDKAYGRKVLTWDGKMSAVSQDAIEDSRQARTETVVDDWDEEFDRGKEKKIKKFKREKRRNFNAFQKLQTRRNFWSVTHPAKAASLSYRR
Method in brief: as §1

USP38 = target: T2, USP38 (UniProt Q8NB14)
T2 sequence (whole entry): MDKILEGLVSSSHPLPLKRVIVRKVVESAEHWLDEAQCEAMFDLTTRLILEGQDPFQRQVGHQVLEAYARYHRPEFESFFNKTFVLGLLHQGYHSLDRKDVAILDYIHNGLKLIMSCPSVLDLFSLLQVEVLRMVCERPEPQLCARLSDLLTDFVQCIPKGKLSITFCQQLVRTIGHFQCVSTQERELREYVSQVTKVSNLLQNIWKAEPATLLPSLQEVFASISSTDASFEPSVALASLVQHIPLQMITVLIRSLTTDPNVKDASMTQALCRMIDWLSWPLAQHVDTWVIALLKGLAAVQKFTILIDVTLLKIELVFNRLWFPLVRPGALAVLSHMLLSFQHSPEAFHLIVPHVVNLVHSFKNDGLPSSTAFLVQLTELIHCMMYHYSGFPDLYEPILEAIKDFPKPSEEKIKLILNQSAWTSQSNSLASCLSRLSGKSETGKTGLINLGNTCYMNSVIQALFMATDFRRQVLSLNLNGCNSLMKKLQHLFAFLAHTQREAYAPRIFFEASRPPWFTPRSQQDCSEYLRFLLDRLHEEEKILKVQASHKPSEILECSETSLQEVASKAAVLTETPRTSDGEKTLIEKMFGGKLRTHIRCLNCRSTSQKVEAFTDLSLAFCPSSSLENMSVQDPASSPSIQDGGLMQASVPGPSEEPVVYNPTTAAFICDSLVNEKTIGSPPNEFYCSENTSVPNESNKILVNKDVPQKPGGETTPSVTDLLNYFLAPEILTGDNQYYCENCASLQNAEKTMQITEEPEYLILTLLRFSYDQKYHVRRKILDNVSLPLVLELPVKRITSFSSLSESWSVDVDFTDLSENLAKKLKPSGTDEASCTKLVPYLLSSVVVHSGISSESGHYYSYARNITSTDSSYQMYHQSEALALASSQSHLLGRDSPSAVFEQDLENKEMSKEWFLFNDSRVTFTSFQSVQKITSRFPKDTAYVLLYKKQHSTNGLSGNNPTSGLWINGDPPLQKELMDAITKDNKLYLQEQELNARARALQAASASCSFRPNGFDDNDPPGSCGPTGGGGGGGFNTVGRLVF
Method in brief: as §1

USP39 = target: T3, USP39 (UniProt Q53GS9)
T3 sequence (whole entry): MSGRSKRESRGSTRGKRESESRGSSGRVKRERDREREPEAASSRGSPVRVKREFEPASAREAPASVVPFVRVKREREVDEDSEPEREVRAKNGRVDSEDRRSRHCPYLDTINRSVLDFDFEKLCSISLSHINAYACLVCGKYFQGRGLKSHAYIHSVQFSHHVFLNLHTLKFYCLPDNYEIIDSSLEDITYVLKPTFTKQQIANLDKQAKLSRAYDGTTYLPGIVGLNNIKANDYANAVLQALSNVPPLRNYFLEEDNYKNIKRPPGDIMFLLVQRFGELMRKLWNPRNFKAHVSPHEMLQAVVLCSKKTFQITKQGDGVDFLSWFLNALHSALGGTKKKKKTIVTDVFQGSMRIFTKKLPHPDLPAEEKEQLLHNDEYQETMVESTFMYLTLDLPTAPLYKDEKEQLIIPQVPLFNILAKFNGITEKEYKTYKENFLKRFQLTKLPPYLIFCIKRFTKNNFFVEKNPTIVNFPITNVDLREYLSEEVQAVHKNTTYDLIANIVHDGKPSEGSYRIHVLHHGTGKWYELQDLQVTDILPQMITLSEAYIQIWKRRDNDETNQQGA
Method in brief: as §1

USP4 = target: T4, USP4 (UniProt Q13107)
T4 sequence (whole entry): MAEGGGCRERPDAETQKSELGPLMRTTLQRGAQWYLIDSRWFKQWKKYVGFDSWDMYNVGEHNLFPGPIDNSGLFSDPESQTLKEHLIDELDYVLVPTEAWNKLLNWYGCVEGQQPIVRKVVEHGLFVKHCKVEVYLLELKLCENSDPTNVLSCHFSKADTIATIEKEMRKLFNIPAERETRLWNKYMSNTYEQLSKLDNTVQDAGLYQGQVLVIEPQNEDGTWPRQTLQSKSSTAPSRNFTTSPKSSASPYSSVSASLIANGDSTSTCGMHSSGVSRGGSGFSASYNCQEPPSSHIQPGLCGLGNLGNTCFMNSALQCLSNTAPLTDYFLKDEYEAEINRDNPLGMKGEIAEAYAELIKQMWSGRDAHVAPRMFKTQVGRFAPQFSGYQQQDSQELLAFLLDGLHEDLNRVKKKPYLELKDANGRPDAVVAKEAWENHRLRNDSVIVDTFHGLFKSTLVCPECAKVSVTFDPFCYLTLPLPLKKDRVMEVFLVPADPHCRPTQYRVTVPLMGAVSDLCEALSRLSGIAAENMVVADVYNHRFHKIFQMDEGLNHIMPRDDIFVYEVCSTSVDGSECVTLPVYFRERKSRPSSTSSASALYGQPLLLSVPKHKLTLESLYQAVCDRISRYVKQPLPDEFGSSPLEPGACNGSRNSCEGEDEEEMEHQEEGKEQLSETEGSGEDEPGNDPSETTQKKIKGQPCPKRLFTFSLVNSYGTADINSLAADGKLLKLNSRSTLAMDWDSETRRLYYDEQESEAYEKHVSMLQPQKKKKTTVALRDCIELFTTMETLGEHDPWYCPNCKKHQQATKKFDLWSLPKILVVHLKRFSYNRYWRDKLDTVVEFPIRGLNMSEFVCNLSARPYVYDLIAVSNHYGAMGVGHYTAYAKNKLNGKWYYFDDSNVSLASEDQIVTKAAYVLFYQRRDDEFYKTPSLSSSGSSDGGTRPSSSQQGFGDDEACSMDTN
Method in brief: as §1

Measured: log2 ratio of Biotin-Ahx-Ub-VS probe labelling

USP34, sequence (Q70CQ2 whole entry, the tested form may be a part): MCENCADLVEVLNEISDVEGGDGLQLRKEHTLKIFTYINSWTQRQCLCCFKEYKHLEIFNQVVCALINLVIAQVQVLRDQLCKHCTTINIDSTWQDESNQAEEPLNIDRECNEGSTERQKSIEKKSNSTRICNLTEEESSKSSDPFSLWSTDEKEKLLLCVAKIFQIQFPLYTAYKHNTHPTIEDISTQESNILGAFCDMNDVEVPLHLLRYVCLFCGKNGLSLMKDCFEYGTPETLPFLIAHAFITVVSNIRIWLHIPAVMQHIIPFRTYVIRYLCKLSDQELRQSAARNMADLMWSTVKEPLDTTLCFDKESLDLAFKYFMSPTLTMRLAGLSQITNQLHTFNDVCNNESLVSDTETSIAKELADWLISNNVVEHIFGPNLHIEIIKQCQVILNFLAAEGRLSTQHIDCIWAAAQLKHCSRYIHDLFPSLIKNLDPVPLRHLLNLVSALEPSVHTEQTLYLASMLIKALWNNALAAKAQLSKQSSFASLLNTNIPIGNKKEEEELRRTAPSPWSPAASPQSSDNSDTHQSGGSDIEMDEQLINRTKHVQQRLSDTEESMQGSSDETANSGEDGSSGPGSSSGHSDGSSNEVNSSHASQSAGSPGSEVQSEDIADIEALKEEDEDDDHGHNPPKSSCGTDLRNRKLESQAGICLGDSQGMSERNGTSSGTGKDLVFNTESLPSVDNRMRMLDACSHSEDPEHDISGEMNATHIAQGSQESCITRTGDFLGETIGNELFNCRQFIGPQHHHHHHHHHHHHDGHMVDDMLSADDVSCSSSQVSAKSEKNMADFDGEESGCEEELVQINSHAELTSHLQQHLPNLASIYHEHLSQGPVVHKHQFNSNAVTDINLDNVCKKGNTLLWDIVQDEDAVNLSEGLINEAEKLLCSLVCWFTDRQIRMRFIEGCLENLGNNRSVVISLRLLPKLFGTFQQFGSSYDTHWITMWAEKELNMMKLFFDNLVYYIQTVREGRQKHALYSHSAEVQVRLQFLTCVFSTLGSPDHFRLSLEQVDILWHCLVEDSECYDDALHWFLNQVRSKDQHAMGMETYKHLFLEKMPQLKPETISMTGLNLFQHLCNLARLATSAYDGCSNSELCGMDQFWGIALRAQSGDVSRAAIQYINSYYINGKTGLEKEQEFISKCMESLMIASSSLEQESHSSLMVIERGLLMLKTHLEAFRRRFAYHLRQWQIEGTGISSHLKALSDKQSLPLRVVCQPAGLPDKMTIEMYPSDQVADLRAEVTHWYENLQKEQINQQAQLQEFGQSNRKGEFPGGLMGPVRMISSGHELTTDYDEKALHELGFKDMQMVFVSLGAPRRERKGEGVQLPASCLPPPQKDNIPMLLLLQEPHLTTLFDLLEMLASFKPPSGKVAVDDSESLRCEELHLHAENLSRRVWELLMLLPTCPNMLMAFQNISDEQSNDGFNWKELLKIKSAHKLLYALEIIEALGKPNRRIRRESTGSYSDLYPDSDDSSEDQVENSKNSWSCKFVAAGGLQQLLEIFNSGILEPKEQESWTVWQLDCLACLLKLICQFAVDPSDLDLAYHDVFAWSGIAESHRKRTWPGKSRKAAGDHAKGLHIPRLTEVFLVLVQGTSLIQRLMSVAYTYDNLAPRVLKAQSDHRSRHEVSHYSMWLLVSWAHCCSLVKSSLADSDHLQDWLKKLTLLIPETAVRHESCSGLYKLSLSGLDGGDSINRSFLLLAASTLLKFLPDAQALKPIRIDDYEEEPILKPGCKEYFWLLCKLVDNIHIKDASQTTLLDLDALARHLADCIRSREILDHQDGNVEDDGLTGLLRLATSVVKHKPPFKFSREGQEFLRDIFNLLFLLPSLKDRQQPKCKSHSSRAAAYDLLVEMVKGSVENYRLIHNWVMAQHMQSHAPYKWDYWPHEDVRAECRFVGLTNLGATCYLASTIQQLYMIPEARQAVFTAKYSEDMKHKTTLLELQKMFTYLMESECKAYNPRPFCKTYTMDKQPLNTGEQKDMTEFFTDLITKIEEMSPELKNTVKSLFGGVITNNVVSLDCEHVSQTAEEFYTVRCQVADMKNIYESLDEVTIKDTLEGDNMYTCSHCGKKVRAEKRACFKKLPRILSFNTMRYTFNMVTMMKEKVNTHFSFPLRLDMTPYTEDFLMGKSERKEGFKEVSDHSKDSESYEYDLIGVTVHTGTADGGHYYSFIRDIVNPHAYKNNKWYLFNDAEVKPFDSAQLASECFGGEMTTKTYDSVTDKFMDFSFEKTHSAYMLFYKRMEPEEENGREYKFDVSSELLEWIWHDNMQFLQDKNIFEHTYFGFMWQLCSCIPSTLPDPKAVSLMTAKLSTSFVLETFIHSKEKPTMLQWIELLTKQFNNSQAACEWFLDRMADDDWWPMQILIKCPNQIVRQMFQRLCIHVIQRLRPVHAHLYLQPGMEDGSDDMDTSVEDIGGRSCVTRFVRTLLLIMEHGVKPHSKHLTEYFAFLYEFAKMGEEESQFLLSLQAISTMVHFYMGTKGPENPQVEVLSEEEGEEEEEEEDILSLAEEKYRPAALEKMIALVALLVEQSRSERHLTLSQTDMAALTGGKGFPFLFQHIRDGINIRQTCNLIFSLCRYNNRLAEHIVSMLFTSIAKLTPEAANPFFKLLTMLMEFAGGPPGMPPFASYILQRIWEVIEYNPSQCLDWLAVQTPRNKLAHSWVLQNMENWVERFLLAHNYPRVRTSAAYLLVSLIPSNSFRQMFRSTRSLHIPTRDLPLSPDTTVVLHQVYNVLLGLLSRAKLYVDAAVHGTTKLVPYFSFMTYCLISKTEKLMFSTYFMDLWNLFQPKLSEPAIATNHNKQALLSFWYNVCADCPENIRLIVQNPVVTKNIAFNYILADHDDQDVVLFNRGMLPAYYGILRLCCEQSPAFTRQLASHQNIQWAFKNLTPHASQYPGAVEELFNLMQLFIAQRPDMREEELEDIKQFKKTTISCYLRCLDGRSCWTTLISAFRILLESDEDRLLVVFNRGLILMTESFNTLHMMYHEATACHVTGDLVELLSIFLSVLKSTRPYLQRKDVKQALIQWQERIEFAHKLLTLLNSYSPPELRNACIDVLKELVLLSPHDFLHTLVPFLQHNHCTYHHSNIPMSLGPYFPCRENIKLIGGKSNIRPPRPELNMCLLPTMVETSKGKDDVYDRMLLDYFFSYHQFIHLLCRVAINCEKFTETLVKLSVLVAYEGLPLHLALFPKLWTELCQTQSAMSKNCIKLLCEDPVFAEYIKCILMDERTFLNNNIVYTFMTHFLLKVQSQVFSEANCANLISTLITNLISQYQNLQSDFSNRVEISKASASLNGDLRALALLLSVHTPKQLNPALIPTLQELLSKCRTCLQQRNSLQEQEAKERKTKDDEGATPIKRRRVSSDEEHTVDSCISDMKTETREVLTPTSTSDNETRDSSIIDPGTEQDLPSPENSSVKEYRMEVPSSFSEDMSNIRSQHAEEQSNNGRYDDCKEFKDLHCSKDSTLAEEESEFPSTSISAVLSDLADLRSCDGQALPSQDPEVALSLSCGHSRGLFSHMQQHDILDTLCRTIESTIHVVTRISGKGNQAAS

O=C(CCl)N1CCC(C(=O)N2CCCC2)CC1
inactive: USP34 -0.0649 | USP36 -0.172 | USP38 -0.135 | USP39 -0.453 | USP4 -0.208
